# In PubChem BioAssay AID686978 (National Center for Advancing Translational Sciences (NCATS), 2013):
# The campaign covered roughly 420,000 compounds. About 64,000 (15%) were called active. About 27% were inconclusive and are not listed. These entries were drawn from the full list. Unmarked numbers belong to inactive results. The call rests on the fitted dose curve; in most records, active means well fitted inhibition curve with a large enough effect; inconclusive means small, poorly fitted or top-dose-only effect; inactive means flat fitted curve, though single readings scatter.
# Assay: qHTS for Inhibitors of human tyrosyl-DNA phosphodiesterase 1 (TDP1): qHTS in cells in absence of CPT; further: nearly all actives have a fitted effect of over 55% in size
# Conditions: DT40 Tdp1-/- hTDP1 cells, no CPT, ATP luminescence, 48 h; activity change, negative = growth inhibition: at 46.2 µM (top of the series)
# Method in brief: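 Cells were dispensed at 400 per well, compounds added by pin tool, plates incubated ≥48 hr at 37 °C, then CellTiter-Glo added for 30 min at room temperature before luminescence reading. Line: DT40 Tdp1-/- complemented with hTDP1; camptothecin omitted.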
# On the % scale 0 is the no-effect control and ±100 the full control effect; potency means the concentration at half of the fitted maximal effect.
Compound,"activity change, negative = growth inhibition",Potency
O=C(O)c1ccc2c(c1)N(Cc1ccc(F)cc1)C(=O)c1ccccc1S2=O (stereo not given),–,14.6 µM (active)
Cc1ccc(C2(C)NC(=O)N(CC(=O)Nc3ccccc3C(=O)N3CCCCC3)C2=O)cc1 (stereo not given),3.02%,–
COc1ccccc1CNC(=O)c1ccc(CS(=O)(=O)c2ccccc2)o1,-26.6%,–
COc1cccc(-c2cc(NCCc3c[nH]c4ccc(OC)cc34)ncn2)c1,–,23.1 µM (active)
COc1ccc(-c2ccc(OC(=O)NC3CCS(=O)(=O)C3)cc2)cc1 (stereo not given),–,8.2 µM (active)
Cc1cc(C)cc(N(C(C)C(=O)Nc2c(C)n(C)n(-c3ccccc3)c2=O)S(C)(=O)=O)c1 (stereo not given),0.735%,–
CCC(C)NCCOCCOc1ccc(Br)cc1C (stereo not given),–,20.6 µM (active)
CN(C)C(=O)c1ccc(NC(=O)c2ccccc2-c2ccccc2)cc1,5.43%,–
COc1ccc(NC(=O)C(=O)NCc2ccco2)cc1,-2.26%,–
COc1cc(/C=N\NC(=O)CNC(=O)c2cccc([N+](=O)[O-])c2)ccc1O,-0.0452%,–
CCCc1cc(=O)oc2c(C)c(OCC(=O)NCc3ccccn3)ccc12,-5.71%,–
Cc1c(C)c2ccc(OCC(=O)N3CCC(C(=O)O)CC3)c(C)c2oc1=O,-1.1%,–
COc1ccccc1N1CCN(C(=O)c2cc(=O)c3cc(C)cc(C)c3o2)CC1,–,0.0082 µM (active)
Cc1cccc(Cn2c(=O)n(CCC(=O)NCCc3ccc(Cl)cc3)c(=O)c3sccc32)c1,-14.5%,–
CCOC(=O)Nc1ccc2c(c1)N(C(=O)CCCl)c1ccccc1[S@]2=O,–,3.66 µM (active)
C[C@@H]1O[C@@H](OC[C@H]2O[C@@H](Oc3c(-c4ccc(O)cc4)oc4cc(O)cc(O)c4c3=O)[C@H](O)[C@@H](O)[C@@H]2O)[C@H](O)[C@H](O)[C@H]1O,-1.73%,–
O=C(NCc1cccnc1)c1ccc(CS(=O)(=O)c2ccc(Br)cc2)o1,–,14.6 µM (active)
C/C(Nc1ccc2oc(=O)ccc2c1)=C1/C(=O)CC2[C@@H]1C2(C)C (stereo not given in full),-12.6% [at 9.04 µM],–
Cc1cccc(NC(=O)COC(=O)CCc2ccccc2)c1C,-0.618%,–
Cc1ccc(O)c(NC(=O)CCS(=O)(=O)c2nc(-c3ccc4c(c3)OCO4)cc(C(F)(F)F)n2)c1,–,11.6 µM (active)
O=C(CN1C(=O)NC2(CCCCC2)C1=O)NCCc1c[nH]c2ccccc12,-15.7%,–
CCc1ccccc1NC(=O)CSc1nnc(-c2ccncc2)o1,-5.21%,–
Nc1nc(NCC(=O)O)nc(N2CCCCCC2)c1[N+](=O)[O-],-0.0334%,–
COc1ccc(CCNc2ncnc3nc[nH]c23)cc1OC,–,11.6 µM (active)
CC(=O)N1CCc2ccc(N)cc21,-7.03%,–
Oc1ccc2c(c1)OCC1c3cc4c(cc3OC21)OCO4 (stereo not given),1.62%,–
O=C(COC(=O)c1ncc(Cl)c(Cl)c1Cl)NNC(=O)c1ccccc1,-13.8%,–

Compound,"activity change, negative = growth inhibition",Potency
N[C@@H](C(=O)O)c1ccc(P(=O)(O)O)cc1,-0.85%,–
COc1ccccc1C(=O)NCC(=O)OCC(=O)Nc1nnc(-c2ccccc2)o1,0.346%,–
O=C(Cn1c(=O)n(Cc2ccco2)c(=O)c2ccccc21)NCC1CCCO1 (stereo not given),-7.48%,–
O=C(CSc1ncn[nH]1)Nc1nsc(-c2ccccc2)n1,-15.2%,–
O=C(Nc1ccc2cn[nH]c2c1)c1ccc(S(=O)(=O)N2CCOCC2)cc1,-19.1%,–
CC1CCCN(Cc2nc3c(c(=O)n(C)c(=O)n3C)n2CC(=O)c2ccccc2)C1 (stereo not given),–,16.4 µM (active)
Nc1nc2c(ncn2[C@@H]2O[C@H](CNS(=O)(=O)N3CCc4ccccc4C3)[C@@H](O)[C@H]2O)c(=O)[nH]1,11.3%,–
N#CCCCn1c(O)c(N=NC(=O)C(O)c2ccccc2)c2ccccc21 (stereo not given),13.4%,–
O=C(NCC12CC3CC(C1)CC(CNC(=O)N1CCCC1)(C3)C2)N1CCCC1,-19.6%,–
COc1ccc(C(=O)Nc2onc3c2CCCC3)cc1,-21%,–
Cc1ccc(C)c(N2CCN(S(=O)(=O)c3c(C)[nH]c(C)c3C(=O)N3CCCC3)CC2)c1,–,23.1 µM (active)
CCOC(=O)c1ccc(NC(=O)CC2C(=O)N(c3cccc(OC)c3)C(=O)N2C2CCCCC2)cc1 (stereo not given),–,20.6 µM (active)
CCOC(=O)c1cc(S(=O)(=O)NCCc2ccc(OC)c(OC)c2)cn1C,-18.3%,–
Nc1ncnc2c1ncn2[C@@H]1O[C@H](C(=O)N2CCSC2)[C@@H](O)[C@H]1O,-25.8%,–
Cc1ccc2oc(C(=O)Nc3ccc(S(=O)(=O)N4CCCCCC4)cc3)cc(=O)c2c1,-20%,–
COc1ccc(CNc2ncncc2-c2ccccc2OC)c(OC)c1,-11.4%,–
CCCCn1c(=O)c2oc3ccccc3c2n(CC(=O)Nc2ccccc2OC)c1=O,-4.94%,–
COc1cccc(N2C(=O)CN(Cc3ccccc3)C2=S)c1,17.9%,–
O=c1c(-c2ccc(Cl)cc2)[n+]([O-])c2ccccc2n1OCc1nc2ccccc2[nH]1,-28.2%,–
CC(C)n1c(O)c(N=Nc2ccccn2)c2ccccc21,-8.18%,–
Cc1onc(-c2ccc(Cl)cc2)c1-c1ccnn1S(=O)(=O)c1ccc(Cl)cc1,–,16.4 µM (active)
Cc1ccc(CNS(=O)(=O)c2ccc3c(c2)N(C)CCO3)cc1,-25.3%,–
C=CCn1nc(-c2ccccc2)c2c(C)onc2c1=O,4.95%,–
CC(=O)N1CCN(CC(C)(C)NS(=O)(=O)c2ccc(C)cc2)CC1,17.7%,–
CC[C@@H]1CC2=C(C(=O)OC(C)(C)O2)[C@@H](CC)O1,-9.09%,–
COc1ccc2sc(-c3ccc(N(C)C)cc3)c(-c3ccc4cc[nH]c4c3)c2c1,-18%,–
COc1cc(CNCc2cccs2)cc(Br)c1OC,-18.6%,–

Compound,"activity change, negative = growth inhibition",Potency
CCC(c1nnnn1Cc1ccco1)N(CCc1ccccc1)Cc1cc2cccc(C)c2[nH]c1=O (stereo not given),–,29.1 µM (active)
Cc1cc(C)cc(NS(=O)(=O)c2ccc(-c3cc(C)no3)s2)c1,–,2.59 µM (active)
CC(C)NC(=O)/C(C#N)=C\c1ccc(N(C)C)c(Br)c1,-16.7%,–
CCNC(=O)CCc1nc(-c2ccc(C)cc2)no1,-26.5%,–
Cc1cccc(CC(=O)Nc2c3c(nn2-c2cccc(Cl)c2)CS(=O)C3)c1 (stereo not given),-0.756%,–
CCCn1cc(SCC(N)=O)c2ccccc21,12.8%,–
CN(CC(=O)Nc1ccccc1C(F)(F)F)C(=O)Cc1ccccc1F,-4.86%,–
CCN(CC)CCN(C(=O)c1cccc([N+](=O)[O-])c1)c1nc2ccc(OC)cc2s1,-6%,–
Nc1c(-c2ccccc2)nnn1Cc1ccccc1,-3.82%,–
Clc1ccc(CSc2nnc(/C=C/c3ccccc3)o2)c(Cl)c1,4.1%,–
Cc1cccc(OCc2nnc(SCC(=O)N3CCN(C(=O)c4ccco4)CC3)n2C)c1C,-13.6%,–
COCCN(CCOC)c1nc(N)c2c(N)nc3c(c2c1C#N)CC(=O)N3Cc1ccc(Cl)cc1,-26.2%,–
Cn1nccc1/C=N\NC(=O)c1ccc(Cl)cc1,5.3%,–
CC(=O)Nc1ccc(Nc2ncnc3c2nnn3Cc2ccccc2Cl)cc1,-17.5%,–
COc1cccc(NC(=O)c2ccc(S(=O)(=O)N(C)C)cc2)c1,2.12%,–
CCCNC(=O)C(=O)Nc1cc2c3c(c1)CCC(=O)N3CCC2,4.33%,–
Cc1ccnc(N2CCCC(C(=O)Nc3cc(F)ccc3C)C2)n1 (stereo not given),-13%,–
CCNS(=O)(=O)c1ccc(NC(=O)CSc2nc(-c3ccco3)cc(C(F)(F)F)n2)cc1,–,7.31 µM (active)
Cc1ccc(C(=O)O)cc1N1C(=O)CCCC1=O,-2.9%,–
O=C(CC(c1ccccc1)c1cc(Cl)ccc1O)NCCN1CCOCC1 (stereo not given),-25.3%,–
Cc1ccc(C(=O)N(CN2CCCC2=O)c2ccc(F)cc2)cc1,-5.03%,–
Cc1ccc(-c2noc(CSc3nnnn3-c3ccccc3)n2)cc1,-4.41%,–
Cc1cc2c(cc3c(SCc4nc(-c5ccccc5)oc4C)nnc(C)n32)o1,–,16.4 µM (active)
COc1ccc(OC)c(S(=O)(=O)NCCC(C)C)c1,-21.6%,–
CNS(=O)(=O)c1ccc(NC(=O)C2CC(=O)N(c3ccc(Cl)cc3)C2)cc1 (stereo not given),-25.9%,–
C[C@H]1CN([C@@H](C)CO)C(=O)CCCn2cc(nn2)CO[C@@H]1CN(C)S(=O)(=O)c1ccccc1C#N,-18.8%,–
COc1ccccc1C(=O)N[C@@H]1c2ccccc2C2(CCN(C(=O)c3csnn3)CC2)[C@H]1OC,-9.12%,–

Compound,"activity change, negative = growth inhibition",Potency
Cc1nnc(N/N=C/C2CC=CCC2)[nH]c1=O (stereo not given),-9.68%,–
CN(C)CCN(C(=O)C1CCCCC1)c1nc2cc3c(cc2s1)OCO3,-3.74%,–
COc1ccccc1N1CCN(C(=O)c2cc(=O)c3cc(C)ccc3o2)CC1,–,23.1 µM (active)
COc1ccc(CN2CCC(c3nc4ccc(Cl)cc4[nH]3)CC2)cc1,–,20.6 µM (active)
COc1ccc(-c2ccc(CN3C(CC(C)C)C(=O)N(Cc4cn(CC5CCCCC5)nn4)CCS3(=O)=O)cc2)cc1 (stereo not given),–,9.2 µM (active)
COc1cc(C(=O)NCc2nnc(SCC(=O)Nc3nc4ccc(C)cc4s3)o2)cc(OC)c1OC,–,4.61 µM (active)
CCOC(=O)N1CCN(C(=O)CSc2nc(=O)n3cccc(C)c3n2)CC1,13.5%,–
CCC(C)n1[nH]c(=O)c2c(C)cc(C)nc21 (stereo not given),-4.35%,–
CC12CN(NC(=O)c3ccc(Cl)cc3)C3(C#N)CC1CCC23C (stereo not given),-7.9%,–
CC(=O)c1ccc(-c2cnc3c(NC=O)cc(-c4cccc(NS(C)(=O)=O)c4)cn23)cc1,–,20.6 µM (active)
O=C(CCN1Cc2ccccc2OC(c2ccccc2)C1)N[C@@H]1CS(=O)(=O)C[C@H]1O (stereo not given in full),-13.3%,–
COc1ccc(CCNC(=O)COC(=O)C2CCCCC2)cc1,0.441%,–
O=C(c1ccco1)N1CCC2(CC1)CN(c1ncccn1)C2,-12.3%,–
COC(=O)Cc1ccc(OCC(=O)NC2CCCC2)cc1,0.278%,–
COC(=O)c1cc(C(=O)CSc2nc(C)cc(C)n2)ccc1O,-0.488%,–
O=C(Oc1ccccc1)c1ccc2nccnc2c1,2.88%,–
Cc1ccc(-n2c(-c3ccc(Cl)cc3)n[nH]c2=S)cc1,-8.56%,–
C=CCOc1ccc(C(=O)Nc2ccccc2C(=O)N2CCCC2)cc1,-21%,–
O=S(=O)(c1ccccc1)c1nc(-c2ccccc2F)oc1NCc1cccnc1,5.86%,–
Cc1nnc(N2CCCC(C(=O)NCCN(C)C)C2)c2nn(-c3ccccc3)c(C)c12 (stereo not given),-18%,–
CCC(=NC1CC(C)(C)NC(C)(C)C1)C1=C(O)CC(C)(C)CC1=O,-5.34%,–
CCCCN1C(=O)C(CC(=O)NCc2cccs2)CC(C(=O)N2CCOCC2)=C1C (stereo not given),-0.267%,–
CCn1ccnc1CN(C)C(=O)c1cc(COc2ccc(Cl)cc2OC)on1,-27%,–
O=C(NCc1ccco1)/C(=C\c1cccc([N+](=O)[O-])c1)NC(=O)c1ccco1,–,inactive
